# Test results: the supplement of paper PMC7411640
# Where a name gives a salt, the structure may show the parent alone.
# Test system: MDA-MB-468
# Assay: phospho-S6 immunofluorescence (DAPI-normalised), per-plate z-score; higher = higher phospho-S6 signal (less pathway suppression)
# Conditions: 24 h
# Protocol: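 GPCR-targeted compound library (MedChemExpress HY-L006) tested on MDA-MB-468 PTEN-null TNBC cells in 384-well plates at 0.1, 1 or 10 uM, combined with vehicle, GDC0941 450 nM or lapatinib 1 uM, for 24 h. Phospho-S6 (S240/244) immunofluorescence normalised to DAPI and expressed as a per-plate z-score; values are the mean of biological triplicates.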
compound,measurement,setting,value
O=C1CC[C@@]2(O)[C@H]3Cc4ccc(O)c5c4[C@@]2(CCN3CC2CC2)[C@H]1O5 [Naltrexone (Hydrochloride)] (compound 10 µM),phospho-S6 immunofluorescence (z-score),co-treatment: GDC0941 450 nM,0.88
same,phospho-S6 immunofluorescence (z-score),co-treatment: lapatinib 1 uM,0.25
same,phospho-S6 immunofluorescence (z-score),co-treatment: vehicle,1.41
CN1CCC(C(=O)c2cccc(NC(=O)c3c(F)cc(F)cc3F)n2)CC1 [Lasmiditan (hydrochloride)] (compound 10 µM),phospho-S6 immunofluorescence (z-score),co-treatment: GDC0941 450 nM,-2.08
same,phospho-S6 immunofluorescence (z-score),co-treatment: lapatinib 1 uM,-3.95
same,phospho-S6 immunofluorescence (z-score),co-treatment: vehicle,-0.09
C[C@H]1CNCCc2ccc(Cl)cc21 [Lorcaserin (Hydrochloride)] (compound 10 µM),phospho-S6 immunofluorescence (z-score),co-treatment: GDC0941 450 nM,-1
same,phospho-S6 immunofluorescence (z-score),co-treatment: lapatinib 1 uM,-0.25
same,phospho-S6 immunofluorescence (z-score),co-treatment: vehicle,-0.95
CN1[C@@H]2CC(O)C[C@H]1[C@@H]1O[C@@H]12 (some centres not stated) [Scopine (hydrochloride)] (compound 10 µM),phospho-S6 immunofluorescence (z-score),co-treatment: GDC0941 450 nM,1.05
same,phospho-S6 immunofluorescence (z-score),co-treatment: lapatinib 1 uM,0.28
same,phospho-S6 immunofluorescence (z-score),co-treatment: vehicle,-1.09
CC(C)[C@@H](CN1CC[C@@](C)(c2cccc(O)c2)[C@@H](C)C1)NC(=O)[C@H]1Cc2ccc(O)cc2CN1 [JDTic (dihydrochloride)] (compound 10 µM),phospho-S6 immunofluorescence (z-score),co-treatment: GDC0941 450 nM,0.26
same,phospho-S6 immunofluorescence (z-score),co-treatment: lapatinib 1 uM,-2.5
same,phospho-S6 immunofluorescence (z-score),co-treatment: vehicle,0.81
CC(C)C[C@H]1C(=O)N2CCC[C@H]2[C@]2(O)O[C@](NC(=O)[C@@H]3C=C4c5cccc6[nH]c(Br)c(c56)C[C@H]4N(C)C3)(C(C)C)C(=O)N12 [Bromocriptine (mesylate)] (compound 10 µM),phospho-S6 immunofluorescence (z-score),co-treatment: GDC0941 450 nM,-3.83
same,phospho-S6 immunofluorescence (z-score),co-treatment: lapatinib 1 uM,-3.57
same,phospho-S6 immunofluorescence (z-score),co-treatment: vehicle,-1.61
Cc1ccc2c(c1)[C@]13CCCC[C@@H]1[C@H](C2)N(C)CC3 [Dimemorfan (phosphate)] (compound 10 µM),phospho-S6 immunofluorescence (z-score),co-treatment: GDC0941 450 nM,0.3
same,phospho-S6 immunofluorescence (z-score),co-treatment: lapatinib 1 uM,0.09
same,phospho-S6 immunofluorescence (z-score),co-treatment: vehicle,0.76
CCN(CC)C(=O)c1ccc(C2=CC3(CCNCC3)Oc3cccc(O)c32)cc1 (compound 10 µM),phospho-S6 immunofluorescence (z-score),co-treatment: GDC0941 450 nM,0.32
same,phospho-S6 immunofluorescence (z-score),co-treatment: lapatinib 1 uM,-0.78
same,phospho-S6 immunofluorescence (z-score),co-treatment: vehicle,0.88
CN1[C@@H]2C[C@@H](OC(=O)[C@H](CO)c3ccccc3)C[C@H]1[C@@H]1O[C@@H]12 [Scopolamine (hydrobromide)] (compound 10 µM),phospho-S6 immunofluorescence (z-score),co-treatment: GDC0941 450 nM,-1.4
same,phospho-S6 immunofluorescence (z-score),co-treatment: lapatinib 1 uM,-0.16
same,phospho-S6 immunofluorescence (z-score),co-treatment: vehicle,0.68
N[C@]1(C(=O)O)CC[C@H](C(=O)O)C1 [trans-ACPD] (compound 10 µM),phospho-S6 immunofluorescence (z-score),co-treatment: GDC0941 450 nM,0.3
same,phospho-S6 immunofluorescence (z-score),co-treatment: lapatinib 1 uM,0.1
same,phospho-S6 immunofluorescence (z-score),co-treatment: vehicle,-0.68
COc1ccc(C(=O)c2c(C)n(CCN3CCOCC3)c3cc(I)ccc23)cc1 (compound 10 µM),phospho-S6 immunofluorescence (z-score),co-treatment: GDC0941 450 nM,-3.18
same,phospho-S6 immunofluorescence (z-score),co-treatment: lapatinib 1 uM,-1.01
same,phospho-S6 immunofluorescence (z-score),co-treatment: vehicle,-3.47
NCCc1cc(O)c(O)cc1O [Oxidopamine (hydrobromide)] (compound 10 µM),phospho-S6 immunofluorescence (z-score),co-treatment: GDC0941 450 nM,0.33
same,phospho-S6 immunofluorescence (z-score),co-treatment: lapatinib 1 uM,2.77
same,phospho-S6 immunofluorescence (z-score),co-treatment: vehicle,2.94
COc1ccc2c(c1)[C@]13CCCC[C@@H]1[C@H](C2)N(C)CC3 [Dextromethorphan (hydrobromide hydrate)] (compound 10 µM),phospho-S6 immunofluorescence (z-score),co-treatment: GDC0941 450 nM,-0.24
same,phospho-S6 immunofluorescence (z-score),co-treatment: lapatinib 1 uM,-0.31
same,phospho-S6 immunofluorescence (z-score),co-treatment: vehicle,0.42
COc1ccc2c(c1)[nH]c1c(C)nccc12 [Harmine] (compound 10 µM),phospho-S6 immunofluorescence (z-score),co-treatment: GDC0941 450 nM,-0.75
same,phospho-S6 immunofluorescence (z-score),co-treatment: lapatinib 1 uM,-1.57
same,phospho-S6 immunofluorescence (z-score),co-treatment: vehicle,-1.55
